# Laboratory results: PubChem BioAssay AID1851 (National Center for Advancing Translational Sciences (NCATS), 2009)
# Where “and” joins values, the source holds several entries; their conditions need not be identical. Equal values may be shown once. Hit rate of the full screen: of about 16,000 compounds, about 5,100 (32%) were called active. Roughly 25% stayed inconclusive and do not appear here. Calls come from the whole dose curve; as a rule, active = well fitted curve in the direction sought with a large enough effect; inconclusive = small, poorly fitted or top-dose-only effect, or effect the other way; inactive = no such curve, though single readings can be large or run the other way. Some of the results follow.
# Target: Cytochrome P450 3A4 (Homo sapiens) (UniProt P08684)
# Assay: Cytochrome panel assay with activity outcomes
# Details: recombinant CYP, pro-luciferin dealkylation, luminescence, p450-cyp3a4; series mostly up to 57.1 µM; activity, negative = inhibition: at the top concentration
# Procedure: The P450 gene superfamily is involved in the metabolism and clearance of xenobiotics. This assay used various human CYP P450 isozymes to measure the dealkylation of various pro-luciferin substrates to luciferin. The luciferin is then measured by luminescence after the addition of a luciferase detection reagent. Pro-luciferin substrate concentration in the assay was equal to its KM for its CYP P450 isozyme. Inhibitors and some substrates limit the production of luciferin, and decrease measured luminescence.
# NCGC Assay Protocol Summary:
# 1, Reagent, 2 uL, Isozyme and Pro-Luciferin
# 2, Library compounds, 23 nl, 40 uM to 0.24 nM dilution series
# 3, Controls, 23 nl, Isozyme specific inhibitor
# 4, Reagent, 2 uL, NADPH regeneration solution
# 5, Incubation time, 60 min, Isozyme specific temperature
# 6, Reagent, 4ul, Detection reagent
# 7, Incubation time, 20 min, Isozyme specific temperature
# 8, Detection, 1 sec, ViewLux luminescent read
# The luciferase-based P450-GloTM Screening Systems were obtained from Promega (Madison, WI) for CYP 1A2 (V9770), CYP 2C9 (V9790), CYP2 C19 (V9880), CYP 2D6 (V9890), and CYP 3A4 Luciferin-PPXE (V9910) and were adapted for 1,536-well microplates and an automated protocol. The control compounds furafylline for 1A2 (F124), sulfaphenazole for CYP 2C9 (S0758), ketoconazole for CYP 2C19 (K1003), quinidine for 2D6 (Q3625), and ketoconazole for 3A4 (K1003) were purchased from Sigma Aldrich (St. Louis, MO). Recombinant P450 enzymes were obtained from baculovirus constructs expressed in insect cells (BD/Gentest).
# Medium-binding white solid Kalypsys plates used. Mixtures kept on ice. 1A2: 10 nM 1A2, 100 uM Luc-ME, 100 mM KPO4; 2C9: 10 nM 2C9, 100 uM Luc-H, 25 mM KPO4; 2C19: 5 nM 2C19, 10 uM Luc-H EGE, 50 mM KPO4; 2D6: 5 nM 2D6, 30 uM Luc-ME EGE, 100 mM KPO4; 3A4: 10 nM, 25 uM Luc-PPXE. All amounts are reflected in their final concentration, working concentration is 2x.
# NADPH regeneration solution: 1.3 mM NADP+, 3.3 mM glucose-6-phosphate, 3.3 mM MgCl2, 0.4 U/mL glucose-6-phosphate dehydrogenase for all isozymes, 200 mM KPO4 for 3A4. Mixture prepared at RT but kept on ice during automated run.
# RT incubation in auxilliary plate hotel for 1A2, 2D6, and 3A4; 37C for 2C9 and 2C19.
# Keywords: P450, CYP1A2, CYP2C19, CYP2C9, CYP2D6, CYP3A4, Luciferase, MLSMR, MLSCN, NIH Roadmap, qHTS, NCGC
# % is set by controls: 0 for no effect and ±100 for the full control effect.
# Cytochrome P450 3A4 (Homo sapiens), sequence (P08684 whole entry, looked up): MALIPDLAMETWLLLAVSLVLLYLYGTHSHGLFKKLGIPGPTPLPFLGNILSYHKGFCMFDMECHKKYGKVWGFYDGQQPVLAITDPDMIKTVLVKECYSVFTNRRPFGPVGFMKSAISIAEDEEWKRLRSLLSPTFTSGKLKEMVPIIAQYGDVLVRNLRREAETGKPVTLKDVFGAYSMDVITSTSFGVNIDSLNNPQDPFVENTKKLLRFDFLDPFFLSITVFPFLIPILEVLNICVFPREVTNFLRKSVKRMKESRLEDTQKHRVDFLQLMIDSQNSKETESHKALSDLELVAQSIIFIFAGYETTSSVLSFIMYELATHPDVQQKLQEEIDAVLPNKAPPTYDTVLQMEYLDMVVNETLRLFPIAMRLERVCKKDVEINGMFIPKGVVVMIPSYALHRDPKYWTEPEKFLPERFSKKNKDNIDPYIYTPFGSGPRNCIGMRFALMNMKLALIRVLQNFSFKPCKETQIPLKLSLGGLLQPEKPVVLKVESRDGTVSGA
Structure (SMILES),AC50,"activity, negative = inhibition"
CCCCC/C=C\C/C=C\C/C=C\C/C=C\CCCC(=O)Nc1ccc(O)cc1,5.01 µM (active),–
NC(=O)c1ccc(C(=O)Nc2ccc([As](=O)(O)O)cc2)cc1,–,8.53% [at 11.4 µM] (inactive)
COc1ccc(OCC(=O)Nc2ccc(Cl)cc2C(=O)c2ccccc2)cc1,2.24 µM (active),–
O=c1[nH]oc2c1CCNC2,–,inactive
CN1C(=O)C(=Cc2ccc(N3CCCCCC3)o2)C(=O)N(C)C1=S,3.98 µM (active),–
Cc1oc(-c2ccccc2F)nc1CS(=O)CC(=O)N1CCC2(CC1)OCCO2 (stereo unspecified),25.1 µM (active),–
Cc1ccc(N=Nc2c(O)[nH]c(=O)[nH]c2=O)c([N+](=O)[O-])c1,–,14.9% (inactive)
CC(C)c1ccc(C(O)(C(=O)O)c2ccc(C(C)C)cc2)cc1,–,19.4% [at 11.4 µM] (inactive)
O=C(NCP(=O)(O)O)c1cccnc1,–,-14.3% [at 11.4 µM] (inactive)
COCCNC(=S)N1C2CCC1CC(NC(=O)NC13CC4CC(CC(C4)C1)C3)C2 (stereo unspecified),3.16 µM (active),–
C=C[C@@H]1CN2CC[C@H]1C[C@H]2[C@H](O)c1ccnc2ccccc12,–,-1.79% [at 11.4 µM] (inactive)
O=C(O)CS(=O)(=O)C(c1ccccc1)c1ccccc1,–,2.64% [at 11.4 µM] (inactive)
C[C@@H](C(=O)OC1C[C@H]2CC[C@@H](C1)N2C)c1ccc(Br)cc1 (stereo partly specified),–,-5.24% (inactive)
CC(C)(C)c1cc(C=C(C#N)C#N)cc(C(C)(C)C)c1O,3.16 µM (active),–
c1cc(C2N3CCCN2CC3)ccn1 (stereo unspecified),–,-11.6% [at 11.4 µM] (inactive)
Cc1cccc([C@H](C)c2cnc[nH]2)c1C,0.158 µM (active),–
O=S(=O)(c1ccccc1)N1CCCCC1c1cccnc1 (stereo unspecified),2.24 µM (active),–
CN1CCN(c2ncc3ncc(=O)n(C)c3n2)CC1,–,0.0574% (inactive)
C/C(=C\C=C/[C@@H](C)C(=O)O)[C@H]1CN[C@H](C(=O)O)[C@@H]1CC(=O)O,–,-6.56% (inactive)
CNCCc1ccc(O)c(O)c1,–,-18.3% (inactive)
CC(=NCc1ccco1)c1c(O)n(-c2ccccc2)c(=O)[nH]c1=O,–,11.3% (inactive)
C[N+]1(C)CCc2cc3c(cc2[C@@H]1[C@@H]1OC(=O)c2c1ccc1c2OCO1)OCO3,15.8 µM (active),–
NS(=O)(=O)c1cc([C@@]2(O)NC(=O)c3ccccc32)ccc1Cl,–,-2.87% [at 25.6 µM] (inactive)

Structure (SMILES),AC50,"activity, negative = inhibition"
C[N+](C)(C)CCCCCC[N+](C)(C)C,–,-2.76% [at 25.6 µM] (inactive)
CCOP(=O)(OCC)c1nc(/C=C/c2ccccc2)oc1NCc1ccccc1,14.1 µM (active),–
O=[As](O)(O)c1ccc2nc3cc([As](=O)(O)O)ccc3nc2c1,–,5.92% [at 11.4 µM] (inactive)
c1ccc2c(c1)Sc1ccccc1N2C[C@H]1CN2CCC1CC2,–,-6.51% [at 11.4 µM] (inactive)
Cc1ccc(-c2nc3ccccc3c(=O)n2-c2ncccc2C)cc1,–,-6.07% [at 2.29 µM] (inactive)
O=C(Nc1ccc(Cl)cc1)Nc1nccs1,–,-2.97% [at 2.29 µM] (inactive)
Oc1ccc([C@H](O)[C@@H]2CCCCN2)cc1O,–,-7.28% [at 11.4 µM] (inactive)
O=C(Cn1ncc2ccsc2c1=O)N1CCC2(CC1)OCCO2,–,-18.2% (inactive)
CCCCc1ccc(C(=O)O)nc1,–,-1.67% [at 25.6 µM] (inactive)
N=C1c2ccccc2CN1NC(=O)c1ccc(Cl)cc1,–,-1.51% (inactive)
NC(N)=Nc1ccc2[nH]c3c(c2c1)C[C@]1(O)[C@@H]2Cc4ccc(O)c5c4[C@]1(CCN2CC1CC1)[C@@H]3O5,–,15.1% (inactive)
O=C(Oc1ccccc1)N1CCC2(CCCN(Cc3nccs3)C2)CC1,12.6 µM (active),–
COCCNC(=S)NC1CC2CCCC(C1)N2Cc1cccs1 (stereo unspecified),–,-1.58% (inactive)
CCN1C[C@@]2(COC)CC[C@H](OC)[C@]34[C@@H]1[C@]1(OCO[C@@]15C[C@@H](OC)C1C[C@H]3[C@H]5[C@@H]1OC)[C@H](O)[C@@H]24,–,-11.6% [at 25.6 µM] (inactive)
c1csc(CN2CC3(CCNCC3)C2)n1,–,-12.1% (inactive)
COC(=O)[C@H](N)CCCN=C(N)N[N+](=O)[O-],–,3.46% (inactive)
NC[C@H](CP(=O)(O)O)c1ccc(Cl)cc1,–,-3.38% (inactive)
O=NN(Cc1ccc(Cl)cc1)[C@@H](C(=O)O)c1ccccc1,–,-7.56% [at 11.4 µM] (inactive)
NS(=O)(=O)c1ccc(-c2ccc([As](=O)(O)O)cc2)cc1,–,-4.52% [at 11.4 µM] (inactive)
CC(C)CN1CC2(CCN(C(=O)c3ccncc3)CC2)C1,–,inactive
O=C(Nc1cccc(F)c1)N1CCCC2(CCN(C(=O)Oc3ccccc3)CC2)C1,15.8 µM (active),–
O=[N+]([O-])c1cc(O)c(O)c([N+](=O)[O-])c1,–,-20.1% (inactive)
Cc1nc2sccc2c(=O)n1-c1ccccc1Cl,–,4.91% [at 2.29 µM] (inactive)

Structure (SMILES),AC50,"activity, negative = inhibition"
O=c1cc(-c2ccc(O)cc2)oc2c([C@H]3O[C@@H](CO)[C@@H](O)[C@@H](O)[C@@H]3O)c(O)cc(O)c12,–,-6.72% [at 25.6 µM] (inactive)
COc1ccc(C[C@@H](N)c2ccc(OC)cc2)cc1,–,-30.1% [at 11.4 µM] (inactive)
CC[C@H](C(=O)[C@H](C)[C@H](O)[C@H](C)CCc1ccc(C)c(O)c1C(=O)O)[C@H]1O[C@](CC)([C@@H]2CC[C@@](O)(CC)[C@H](C)O2)C[C@H]1C,7.94 µM (active),–
CCc1ccccc1NC(=O)NC1CC2CCC(C1)N2Cc1cccs1 (stereo unspecified),–,-21.2% (inactive)
CCN1CCN(c2ccc(NC(=O)C(C)C)cc2Cl)CC1,–,2.04% (inactive)
CC[C@]1([C@H]2O[C@@H]([C@@H]3O[C@](O)(CO)[C@@H](C)C[C@H]3C)C[C@H]2C)CC[C@@H]([C@]2(C)CC[C@@]3(C[C@@H](O)[C@@H](C)[C@@H]([C@H](C)[C@H](OC)[C@H](C)C(=O)O)O3)O2)O1,–,-4.62% [at 25.6 µM] (inactive)
O=C(O)C(C(=O)O)P(=S)(S)c1ccccc1 (stereo unspecified),–,8.13% [at 11.4 µM] (inactive)
O=S1(=O)N(CCN2CC=C(c3c[nH]c4cc(F)ccc34)CC2)c2cccc3c2N1CCC3,5.01 µM (active),–
COc1ccc(Cn2c(N)c(C(=O)NCc3ccco3)c3nc4ccccc4nc32)cc1,11.2 µM (active),–
O=S(=O)(NCCO)c1cc[c]([Sb](=[O])([OH])[OH])cc1,–,9.57% [at 11.4 µM] (inactive)
c1ccc2c(c1)-c1ccccc1C2N1CC2CCC(CC2)C1,–,-5.36% [at 11.4 µM] (inactive)
C[C@@H]1CC[C@@H]2N(C1)C[C@H]1[C@@](O)([C@H](O)C[C@]3(O)[C@H]4CC[C@H]5[C@]6(O)O[C@]4(C[C@]13O)[C@@]5(C)CC[C@@H]6O)[C@@]2(C)O,–,-1.62% [at 11.4 µM] (inactive)
c1ccc(CN2CCN(Cc3ccc4c(c3)OCCO4)CC2)cc1,–,-16.2% [at 11.4 µM] (inactive)
NC(N)=NCCC[C@H](N)C(=O)O,–,-9.21% (inactive)
CCCCn1c(O)c(C(CC)=Nc2ccc(OC)cc2OC)c(=O)[nH]c1=O,7.94 µM (active),–
CN(CCc1ccc(Cl)c(Cl)c1)[C@H]1CCCC[C@H]1N1CCCC1,12.6 µM (active),–
C[C@]12CCC3c4ccc(OCC(=O)O)cc4CCC3C1CCC2=O (stereo partly specified),–,-8.48% [at 11.4 µM] (inactive)
CC[C@H]1C(=O)OC[C@H]1Cc1cncn1C,10 µM (active) and 3.16 µM (active),–
CC1=C(C)[N+](=O)C2(O)CCCCC2(C)N1[O-] (stereo unspecified),–,-0.437% (inactive)
O=c1oc(Cl)c(Cl)c2ccccc12,–,6.83% (inactive)
CC(=O)c1c(O)c(C)c(O)c(Cc2c(O)c3c(c(C(=O)/C=C\c4ccccc4)c2O)OC(C)(C)C=C3)c1O,12.6 µM (active),–
CN1[C@@H]2CC[C@H]1CC(OC(=O)c1cc(Cl)cc(Cl)c1)C2 (stereo partly specified),–,-16.8% (inactive)
Cc1ccc(C2(c3ccc(C)c(O)c3C)CCN(C)CC2)c(C)c1O,–,-1.39% [at 11.4 µM] (inactive)

Structure (SMILES),AC50,"activity, negative = inhibition"
O=C(O)c1ccccc1-c1c2cc(Br)c(=O)cc-2oc2[c]([Hg])c(O)c(Br)cc12,–,-27.4% [at 25.6 µM] (inactive)
c1ccc(CN2CCCC3(CCNCC3)C2)cc1,–,-19.6% (inactive)
N#C/C(=C\c1ccc(O)c(O)c1)C(N)=S,12.6 µM (active) and 15.8 µM (active),–
O=[As](O)(O)c1ccc(NCc2ccccc2)cc1,–,-8.35% [at 11.4 µM] (inactive)
COCCCNC(=S)NC1CC2CCCC(C1)N2Cc1cccs1 (stereo unspecified),–,2.48% (inactive)
CCSCC[C@H](N)C(=O)O,–,5.54% [at 11.4 µM] (inactive)
O=c1c2ccccc2c2ccccc2c(=O)n1-c1cc2c3ccccc3ccc2c2ccccc12,–,-20.6% [at 11.4 µM] (inactive)
C[C@H]1CN(C2CCC(C#N)(c3ccc(F)cc3)CC2)CC[C@@]1(C(=O)O)c1ccccc1 (stereo partly specified),–,inactive
N[C@@H](Cc1ccccc1)P(=O)(O)O,–,-2.63% [at 11.4 µM] (inactive)
COc1cc(CCN)ccc1O,–,-4.42% (inactive)
NCCc1c[nH]c2ccc(C(N)=O)cc12,–,inactive
NC(=NCCc1ccc(I)cc1)SCCCc1cnc[nH]1,0.794 µM (active),–
C[C@@]12CC[C@H]3[C@@H](CC=C4C[C@H](OS(=O)(=O)O)CC[C@]43C)[C@H]1CCC2=O,–,-14.9% (inactive)
NC(N)=NN=Cc1c(Cl)cccc1Cl,–,-25.5% (inactive)
O=C(O)[C@@H](O)[C@@H](O)[C@@H]1[O][Sb][O][C@@H]1CO,–,-1.25% [at 11.4 µM] (inactive)
C(=C/c1ccccc1)/CN1CCN(CCOC(c2ccccc2)c2ccccc2)CC1,–,-20.7% (inactive)
COc1cc2c(cc1OC)[C@@]13CCN4CC5=CCO[C@H](CC(=O)O)[C@@H]([C@H]1N2)[C@H]5C[C@H]43,–,-10.2% [at 11.4 µM] (inactive)
CS(=O)(=O)N1CCCC(C(=O)N2CCC3(CC2)OCCO3)C1 (stereo unspecified),–,1.72% [at 2.29 µM] (inactive)
Cn1cc(C(=O)C(=O)N[C@H]2CN3CCC2CC3)c2ccccc21,–,-12.3% (inactive)
COC(=O)[C@@]1(Cc2ccc(F)cc2)[C@H]2c3cc(C(=O)N(C)C)[nH]c3C[C@H]2CN1C(=O)c1ccccc1,0.631 µM (active),–
CC1(C)CCC(C)(C)c2c1ccc(O)c2Cc1c(O)ccc2c1C(C)(C)CCC2(C)C,–,-26.4% [at 11.4 µM] (inactive)
OC(Cn1c2ccccc2c2ccccc21)C[n+]1ccccc1 (stereo unspecified),–,-1.96% [at 2.29 µM] (inactive)
